Assay results published in PubChem BioAssay (NCI).
About 83,000 compounds went through this panel and 20% of them were active in at least one assay; those are over-represented in the sample as a whole.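 The endpoint reported here, percent growth, reads 100 for growth as untreated, 0 for no net growth and -100 for all cells dead.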 The source made the active and inactive calls. Rule for the calls: active = growth percent below 10; inactive = the rest.

How the values were obtained:
Experiment in all cases: NCI-60 one-dose screen, 48 h (100 = growth as untreated, 0 = no growth, -100 = all killed)
Conditions in all cases: 10 µM
RPMI-8226 leukemia = tested on: RPMI-8226 leukemia
OVCAR-8 ovarian = tested on: OVCAR-8 ovarian
OVCAR-5 ovarian = tested on: OVCAR-5 ovarian
OVCAR-4 ovarian = tested on: OVCAR-4 ovarian
SK-OV-3 ovarian = tested on: SK-OV-3 ovarian
IGROV1 ovarian = tested on: IGROV1 ovarian
OVCAR-3 ovarian = tested on: OVCAR-3 ovarian
HS 578T breast = tested on: HS 578T breast
T-47D breast = tested on: T-47D breast
BT-549 breast = tested on: BT-549 breast
MDA-MB-435 melanoma = tested on: MDA-MB-435 melanoma
SW-620 colon = tested on: SW-620 colon
MCF7 breast = tested on: MCF7 breast
HCT-116 colon = tested on: HCT-116 colon
HCC-2998 colon = tested on: HCC-2998 colon
NCI/ADR-RES ovarian = tested on: NCI/ADR-RES ovarian
KM12 colon = tested on: KM12 colon

Measured: growth

COc1ccc(Nc2ncnc3c2c(SC)nn3-c2ccccc2)cc1
inactive: RPMI-8226 leukemia 85.3% | OVCAR-8 ovarian 98% | OVCAR-5 ovarian 96.7% | OVCAR-4 ovarian 73.3% | SK-OV-3 ovarian 109% | IGROV1 ovarian 88.4% | OVCAR-3 ovarian 99.1% | HS 578T breast 136% | T-47D breast 70.7% | BT-549 breast 96.5% | MDA-MB-435 melanoma 97.8% | SW-620 colon 103% | MCF7 breast 103% | HCT-116 colon 89.2% | HCC-2998 colon 103%

CCCCCCCC(C)NCCO (centres undefined)
inactive: RPMI-8226 leukemia 107% | OVCAR-8 ovarian 98.7% | OVCAR-5 ovarian 111% | OVCAR-4 ovarian 118% | SK-OV-3 ovarian 93.6% | IGROV1 ovarian 103% | OVCAR-3 ovarian 101% | HS 578T breast 99.4% | NCI/ADR-RES ovarian 111% | T-47D breast 100% | MDA-MB-435 melanoma 97.6% | SW-620 colon 106% | MCF7 breast 97.9% | HCT-116 colon 111% | HCC-2998 colon 105% | KM12 colon 102%

Cc1cc2ccccc2nc1-c1ccccc1F
inactive: RPMI-8226 leukemia 101% | OVCAR-8 ovarian 102% | OVCAR-5 ovarian 106% | OVCAR-4 ovarian 117% | SK-OV-3 ovarian 96.4% | IGROV1 ovarian 129% | OVCAR-3 ovarian 105% | HS 578T breast 106% | NCI/ADR-RES ovarian 112% | BT-549 breast 92.2% | MDA-MB-435 melanoma 111% | SW-620 colon 106% | MCF7 breast 101% | HCT-116 colon 102% | HCC-2998 colon 109% | KM12 colon 110%

COc1cc(-c2nc(-c3nnc(-c4ccc(F)c(Cl)c4)o3)c3ccccn23)cc(OC)c1OC
active: OVCAR-8 ovarian -28.2% | OVCAR-4 ovarian -40.4% | SK-OV-3 ovarian -4.85% | BT-549 breast 2.74% | HCT-116 colon -31.5% | KM12 colon 5.68%
inactive: RPMI-8226 leukemia 35.3% | OVCAR-5 ovarian 67.6% | IGROV1 ovarian 72.9% | OVCAR-3 ovarian 22.3% | HS 578T breast 58.6% | T-47D breast 30.4% | MDA-MB-435 melanoma 49.8% | SW-620 colon 58.7% | MCF7 breast 15.5% | HCC-2998 colon 64.1%

C=C(C(=O)c1ccccc1)C(NC(C)(C)C)c1ccccc1 (centres undefined)
active: RPMI-8226 leukemia -3.32% | OVCAR-8 ovarian -32% | OVCAR-5 ovarian -29.2% | OVCAR-4 ovarian -13.1% | IGROV1 ovarian 3.59% | OVCAR-3 ovarian -65.9% | NCI/ADR-RES ovarian -7% | MDA-MB-435 melanoma 7.63% | SW-620 colon -19.7% | MCF7 breast 9.57% | HCT-116 colon -90.6% | HCC-2998 colon 1.14%
inactive: SK-OV-3 ovarian 67.9% | HS 578T breast 36.8% | BT-549 breast 34.8% | KM12 colon 25.8%

O=C(c1ccc(Cl)cc1Cl)N1CCOCC1
inactive: RPMI-8226 leukemia 95.9% | OVCAR-8 ovarian 104% | OVCAR-5 ovarian 96% | OVCAR-4 ovarian 98.9% | SK-OV-3 ovarian 98.5% | IGROV1 ovarian 105% | OVCAR-3 ovarian 109% | HS 578T breast 107% | T-47D breast 92.3% | BT-549 breast 92.3% | MDA-MB-435 melanoma 104% | SW-620 colon 102% | MCF7 breast 97.6% | HCT-116 colon 93.8% | HCC-2998 colon 106% | KM12 colon 110%

Cn1c(C(N)=O)cc2c1-c1nc(Nc3ccccc3)ncc1CCC2
active: KM12 colon 7.9%
inactive: RPMI-8226 leukemia 53.2% | OVCAR-8 ovarian 51% | OVCAR-5 ovarian 36.4% | OVCAR-4 ovarian 33.1% | SK-OV-3 ovarian 40.2% | IGROV1 ovarian 25.5% | OVCAR-3 ovarian 63.5% | HS 578T breast 17.3% | T-47D breast 65.1% | BT-549 breast 33.7% | MDA-MB-435 melanoma 45% | SW-620 colon 57.2% | MCF7 breast 38.7% | HCT-116 colon 25.8% | HCC-2998 colon 73.1%

CCCCCCCCCCCCCCCCCC(=O)OCCCCCCC
inactive: RPMI-8226 leukemia 96.8% | OVCAR-8 ovarian 102% | OVCAR-5 ovarian 106% | OVCAR-4 ovarian 110% | SK-OV-3 ovarian 105% | IGROV1 ovarian 111% | OVCAR-3 ovarian 101% | HS 578T breast 109% | T-47D breast 99.6% | BT-549 breast 110% | MDA-MB-435 melanoma 94.6% | MCF7 breast 107% | HCT-116 colon 118% | HCC-2998 colon 102% | KM12 colon 97.6%

Cc1ccc(NC(=O)Nc2cccnc2)cc1NC(=O)Nc1cccnc1
inactive: RPMI-8226 leukemia 42.9% | OVCAR-8 ovarian 73.8% | OVCAR-5 ovarian 110% | OVCAR-4 ovarian 77.7% | SK-OV-3 ovarian 101% | IGROV1 ovarian 68.5% | OVCAR-3 ovarian 93.2% | HS 578T breast 95.7% | T-47D breast 58% | BT-549 breast 98.1% | MDA-MB-435 melanoma 73.9% | SW-620 colon 108% | MCF7 breast 81% | HCT-116 colon 90.2% | HCC-2998 colon 87.7% | KM12 colon 87.2%

COc1ccc(S(=O)(=O)NCCCNc2nccc(-c3c(-c4ccc(F)cc4)nc4sccn34)n2)cc1
inactive: RPMI-8226 leukemia 47.8% | OVCAR-8 ovarian 41.9% | OVCAR-5 ovarian 92.6% | OVCAR-4 ovarian 77.3% | SK-OV-3 ovarian 74.5% | IGROV1 ovarian 30.2% | OVCAR-3 ovarian 74.9% | HS 578T breast 83% | T-47D breast 24.2% | BT-549 breast 70.6% | MDA-MB-435 melanoma 27.9% | SW-620 colon 74.8% | MCF7 breast 33.6% | HCT-116 colon 42.1% | HCC-2998 colon 65.5% | KM12 colon 40.6%

CCOC1(OCC)OC(c2ccccc2)=C(C#N)C(/C=C\c2ccccc2)C1(OCC)OCC (centres undefined)
inactive: RPMI-8226 leukemia 44.5% | OVCAR-8 ovarian 86.5% | OVCAR-5 ovarian 103% | OVCAR-4 ovarian 79.6% | SK-OV-3 ovarian 94.8% | IGROV1 ovarian 85.6% | OVCAR-3 ovarian 71.8% | HS 578T breast 95.1% | T-47D breast 67.5% | BT-549 breast 95.3% | MDA-MB-435 melanoma 97.2% | SW-620 colon 83.2% | MCF7 breast 77.4% | HCT-116 colon 53.9% | HCC-2998 colon 83.1% | KM12 colon 84.3%

CCCCOC(=O)Oc1ccc(C(=O)Oc2ccc(OCC)cc2)cc1
inactive: RPMI-8226 leukemia 74.6% | OVCAR-8 ovarian 99.1% | OVCAR-5 ovarian 94.3% | OVCAR-4 ovarian 87.9% | SK-OV-3 ovarian 111% | IGROV1 ovarian 105% | OVCAR-3 ovarian 98.6% | HS 578T breast 94.5% | T-47D breast 111% | BT-549 breast 85.9% | MDA-MB-435 melanoma 93.4% | SW-620 colon 110% | MCF7 breast 123% | HCT-116 colon 98.2% | HCC-2998 colon 102% | KM12 colon 94.8%

CC(C)N(CCNc1nc(C(Cl)(Cl)Cl)nc2cc(Cl)ccc12)C(C)C
active: RPMI-8226 leukemia 3.61% | OVCAR-8 ovarian -73.9% | OVCAR-5 ovarian -11.1% | OVCAR-4 ovarian 7.56% | SK-OV-3 ovarian -27.6% | IGROV1 ovarian -38.4% | OVCAR-3 ovarian -37.5% | T-47D breast 5.12% | MDA-MB-435 melanoma -47.2% | MCF7 breast -85.6% | HCT-116 colon -90.6% | HCC-2998 colon -50.2% | KM12 colon -79.1%
inactive: HS 578T breast 12% | BT-549 breast 21.3%

O=C(/C(=C/c1ccccc1)CN1CCCCC1)c1ccccc1
active: RPMI-8226 leukemia -6.34% | OVCAR-5 ovarian -66.5% | IGROV1 ovarian -7.89% | OVCAR-3 ovarian -92.7% | NCI/ADR-RES ovarian 4.84% | BT-549 breast -56.6% | MDA-MB-435 melanoma 6.16% | SW-620 colon 0.239% | MCF7 breast -22% | HCT-116 colon -87.4% | HCC-2998 colon -91% | KM12 colon -75.8%
inactive: OVCAR-8 ovarian 11% | OVCAR-4 ovarian 12% | SK-OV-3 ovarian 31% | HS 578T breast 47.5%

COc1ccc(-c2cc(/C=C3\C(=O)Nc4ccc(OC)cc43)[nH]n2)cc1
inactive: RPMI-8226 leukemia 20.6% | OVCAR-8 ovarian 48.8% | OVCAR-5 ovarian 82.5% | OVCAR-4 ovarian 79.8% | SK-OV-3 ovarian 33.6% | IGROV1 ovarian 31.8% | HS 578T breast 14% | T-47D breast 47.3% | BT-549 breast 61.5% | SW-620 colon 19.3% | HCT-116 colon 25.3% | HCC-2998 colon 52.8%
active: OVCAR-3 ovarian 2.64% | MDA-MB-435 melanoma -25.1% | MCF7 breast 7.36% | KM12 colon 8.99%

NC1=NC(=O)C(c2ccccc2)(c2ccccc2)S1
inactive: RPMI-8226 leukemia 96.3% | OVCAR-8 ovarian 107% | OVCAR-5 ovarian 109% | OVCAR-4 ovarian 97% | SK-OV-3 ovarian 105% | IGROV1 ovarian 115% | OVCAR-3 ovarian 119% | HS 578T breast 108% | NCI/ADR-RES ovarian 109% | BT-549 breast 118% | MDA-MB-435 melanoma 121% | SW-620 colon 108% | MCF7 breast 105% | HCT-116 colon 106% | HCC-2998 colon 108%

O=C1C(c2ccccc2)C2C=CC(C2)N1O (centres undefined)
inactive: RPMI-8226 leukemia 81% | OVCAR-8 ovarian 104% | OVCAR-5 ovarian 119% | OVCAR-4 ovarian 116% | SK-OV-3 ovarian 106% | IGROV1 ovarian 108% | OVCAR-3 ovarian 112% | HS 578T breast 105% | T-47D breast 92.1% | BT-549 breast 136% | MDA-MB-435 melanoma 107% | SW-620 colon 109% | MCF7 breast 104% | HCT-116 colon 104% | HCC-2998 colon 103% | KM12 colon 108%

CCN1CCN(c2nc3ccccc3c3c(=O)c4ccccc4sc23)CC1
inactive: RPMI-8226 leukemia 53.8% | OVCAR-8 ovarian 36.9% | OVCAR-5 ovarian 68.7% | OVCAR-4 ovarian 55.2% | SK-OV-3 ovarian 59.9% | IGROV1 ovarian 36.3% | OVCAR-3 ovarian 60.7% | HS 578T breast 52.6% | T-47D breast 54.5% | BT-549 breast 69% | MDA-MB-435 melanoma 47.9% | SW-620 colon 24% | MCF7 breast 28.3% | HCT-116 colon 27.5% | HCC-2998 colon 57.2% | KM12 colon 36.1%

O=C1/C(=C\c2cn(C(=O)c3ccc(Cl)cc3)c3ccccc23)c2ccccc2N1C(=O)c1ccc(Cl)cc1
inactive: RPMI-8226 leukemia 57.5% | OVCAR-8 ovarian 78.7% | OVCAR-5 ovarian 115% | OVCAR-4 ovarian 72% | SK-OV-3 ovarian 77% | IGROV1 ovarian 80% | OVCAR-3 ovarian 84.3% | HS 578T breast 80.5% | NCI/ADR-RES ovarian 83.4% | T-47D breast 61.7% | MDA-MB-435 melanoma 97.6% | SW-620 colon 93.1% | MCF7 breast 71.1% | HCT-116 colon 65.1% | KM12 colon 24.3%
